Reference: the supplement of paper PMC11732987, “Enantioselective OTUD7B fragment discovery through chemoproteomics screening and high-throughput optimisation” (Communications Chemistry, 2025)
Values without a mark were called inactive.

Columns and labels:
Test in all cases: log2 ratio of Biotin-Ahx-Ub-VS probe labelling (fragment/DMSO); higher = less target engagement (more negative = stronger competition), active = hit call of the paper (q ≤ 0.05, log2 ratio ≤ -1)
Settings in all cases: compound concentration: 200 uM; treatment time: 3 h
USP19 = target: T1, USP19 (UniProt O94966)
T1 sequence (whole entry): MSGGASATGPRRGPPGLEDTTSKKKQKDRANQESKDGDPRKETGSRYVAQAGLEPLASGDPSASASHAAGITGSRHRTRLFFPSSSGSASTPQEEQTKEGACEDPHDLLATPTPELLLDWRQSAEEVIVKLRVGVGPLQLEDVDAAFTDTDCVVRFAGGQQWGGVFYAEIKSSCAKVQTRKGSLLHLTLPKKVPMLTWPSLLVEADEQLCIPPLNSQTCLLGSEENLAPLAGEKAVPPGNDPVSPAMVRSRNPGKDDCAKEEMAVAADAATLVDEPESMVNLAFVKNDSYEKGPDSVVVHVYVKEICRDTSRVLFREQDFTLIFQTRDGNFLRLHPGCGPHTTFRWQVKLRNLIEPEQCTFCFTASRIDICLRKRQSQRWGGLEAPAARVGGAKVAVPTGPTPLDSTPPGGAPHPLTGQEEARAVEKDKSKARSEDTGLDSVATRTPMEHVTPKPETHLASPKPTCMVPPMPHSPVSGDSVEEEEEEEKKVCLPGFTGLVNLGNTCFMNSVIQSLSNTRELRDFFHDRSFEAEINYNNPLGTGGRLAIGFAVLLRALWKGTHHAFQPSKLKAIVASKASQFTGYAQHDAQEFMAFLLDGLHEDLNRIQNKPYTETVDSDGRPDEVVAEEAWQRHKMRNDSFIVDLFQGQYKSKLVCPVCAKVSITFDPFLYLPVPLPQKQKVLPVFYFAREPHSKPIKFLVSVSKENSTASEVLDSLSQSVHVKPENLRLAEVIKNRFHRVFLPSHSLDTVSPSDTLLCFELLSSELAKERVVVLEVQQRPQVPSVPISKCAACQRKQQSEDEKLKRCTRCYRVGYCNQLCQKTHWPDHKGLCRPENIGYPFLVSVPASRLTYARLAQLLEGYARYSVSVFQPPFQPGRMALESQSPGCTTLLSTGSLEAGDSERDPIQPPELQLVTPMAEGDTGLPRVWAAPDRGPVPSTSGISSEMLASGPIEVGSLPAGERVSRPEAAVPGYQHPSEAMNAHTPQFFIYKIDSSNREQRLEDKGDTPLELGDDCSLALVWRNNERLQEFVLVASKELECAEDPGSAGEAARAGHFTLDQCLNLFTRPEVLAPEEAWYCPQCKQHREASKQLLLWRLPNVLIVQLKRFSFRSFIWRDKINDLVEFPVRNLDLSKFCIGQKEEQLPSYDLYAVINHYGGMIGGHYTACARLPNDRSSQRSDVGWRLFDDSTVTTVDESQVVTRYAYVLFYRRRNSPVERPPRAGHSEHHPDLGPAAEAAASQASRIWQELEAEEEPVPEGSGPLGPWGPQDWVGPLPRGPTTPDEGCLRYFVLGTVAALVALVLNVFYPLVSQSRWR
Summary of the method: (§1)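 The table lists average log2 ratios of fragment over vehicle, from an unpaired t-test on global-median-normalised Spectronaut label-free quantities. Proteins with ≥2 unique peptides were used. Samples were HEK293T lysate (495 µg) treated in triplicate with fragment at 200 µM or vehicle for 3 h, then with Biotin-Ahx-Ub-VS (0.5 µM final) for 1 h, with labelled DUBs NeutrAvidin-enriched and run by diaPASEF LC-MS/MS.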

USP22 = target: T2, USP22 (UniProt Q9UPT9)
T2 sequence (whole entry): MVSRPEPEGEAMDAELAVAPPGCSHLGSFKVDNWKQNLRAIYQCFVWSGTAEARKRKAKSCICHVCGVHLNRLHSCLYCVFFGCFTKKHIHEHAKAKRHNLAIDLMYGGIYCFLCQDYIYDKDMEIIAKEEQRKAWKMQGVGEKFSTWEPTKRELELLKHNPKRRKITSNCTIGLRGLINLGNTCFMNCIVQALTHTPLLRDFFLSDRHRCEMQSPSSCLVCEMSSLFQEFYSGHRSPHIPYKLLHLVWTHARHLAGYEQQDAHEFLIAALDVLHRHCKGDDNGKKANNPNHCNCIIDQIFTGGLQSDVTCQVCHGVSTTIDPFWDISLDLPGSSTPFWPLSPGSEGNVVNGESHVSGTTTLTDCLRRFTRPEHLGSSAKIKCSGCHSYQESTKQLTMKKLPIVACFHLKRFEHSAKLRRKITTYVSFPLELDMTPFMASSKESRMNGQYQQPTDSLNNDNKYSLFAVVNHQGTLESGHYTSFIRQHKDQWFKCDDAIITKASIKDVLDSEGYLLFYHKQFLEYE
Summary of the method: as §1

USP24 = USP24 (UniProt Q9UPU5)
Summary of the method: as §1

USP25 = target: T3, USP25 (UniProt Q9UHP3)
T3 sequence (whole entry): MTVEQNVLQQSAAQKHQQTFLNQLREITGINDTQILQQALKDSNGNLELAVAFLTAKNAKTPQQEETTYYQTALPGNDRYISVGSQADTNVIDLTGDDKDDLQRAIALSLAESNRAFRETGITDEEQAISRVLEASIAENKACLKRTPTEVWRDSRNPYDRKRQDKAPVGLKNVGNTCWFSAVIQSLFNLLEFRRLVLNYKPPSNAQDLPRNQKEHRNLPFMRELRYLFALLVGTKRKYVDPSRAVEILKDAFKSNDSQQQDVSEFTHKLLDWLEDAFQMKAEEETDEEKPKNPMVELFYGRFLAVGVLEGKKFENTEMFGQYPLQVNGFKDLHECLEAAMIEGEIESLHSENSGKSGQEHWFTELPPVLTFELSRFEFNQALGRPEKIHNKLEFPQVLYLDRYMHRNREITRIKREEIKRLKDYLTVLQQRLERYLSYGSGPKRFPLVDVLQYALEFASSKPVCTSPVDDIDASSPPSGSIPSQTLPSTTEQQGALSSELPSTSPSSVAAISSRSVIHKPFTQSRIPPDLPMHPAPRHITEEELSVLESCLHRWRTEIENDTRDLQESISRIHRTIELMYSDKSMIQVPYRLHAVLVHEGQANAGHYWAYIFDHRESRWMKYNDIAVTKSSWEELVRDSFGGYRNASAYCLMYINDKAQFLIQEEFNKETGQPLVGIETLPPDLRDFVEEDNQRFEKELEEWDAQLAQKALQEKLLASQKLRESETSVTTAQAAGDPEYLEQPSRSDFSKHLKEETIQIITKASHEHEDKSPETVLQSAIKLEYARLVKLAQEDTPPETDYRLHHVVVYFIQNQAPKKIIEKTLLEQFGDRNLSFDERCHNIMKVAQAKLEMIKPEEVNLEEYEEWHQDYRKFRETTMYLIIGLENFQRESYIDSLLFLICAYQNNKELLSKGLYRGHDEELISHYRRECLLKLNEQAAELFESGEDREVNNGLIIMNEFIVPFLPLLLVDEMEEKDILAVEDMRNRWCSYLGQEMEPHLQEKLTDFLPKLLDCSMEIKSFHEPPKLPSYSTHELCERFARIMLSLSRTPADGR
Summary of the method: as §1

USP28 = target: T4, USP28 (UniProt Q96RU2)
T4 sequence (whole entry): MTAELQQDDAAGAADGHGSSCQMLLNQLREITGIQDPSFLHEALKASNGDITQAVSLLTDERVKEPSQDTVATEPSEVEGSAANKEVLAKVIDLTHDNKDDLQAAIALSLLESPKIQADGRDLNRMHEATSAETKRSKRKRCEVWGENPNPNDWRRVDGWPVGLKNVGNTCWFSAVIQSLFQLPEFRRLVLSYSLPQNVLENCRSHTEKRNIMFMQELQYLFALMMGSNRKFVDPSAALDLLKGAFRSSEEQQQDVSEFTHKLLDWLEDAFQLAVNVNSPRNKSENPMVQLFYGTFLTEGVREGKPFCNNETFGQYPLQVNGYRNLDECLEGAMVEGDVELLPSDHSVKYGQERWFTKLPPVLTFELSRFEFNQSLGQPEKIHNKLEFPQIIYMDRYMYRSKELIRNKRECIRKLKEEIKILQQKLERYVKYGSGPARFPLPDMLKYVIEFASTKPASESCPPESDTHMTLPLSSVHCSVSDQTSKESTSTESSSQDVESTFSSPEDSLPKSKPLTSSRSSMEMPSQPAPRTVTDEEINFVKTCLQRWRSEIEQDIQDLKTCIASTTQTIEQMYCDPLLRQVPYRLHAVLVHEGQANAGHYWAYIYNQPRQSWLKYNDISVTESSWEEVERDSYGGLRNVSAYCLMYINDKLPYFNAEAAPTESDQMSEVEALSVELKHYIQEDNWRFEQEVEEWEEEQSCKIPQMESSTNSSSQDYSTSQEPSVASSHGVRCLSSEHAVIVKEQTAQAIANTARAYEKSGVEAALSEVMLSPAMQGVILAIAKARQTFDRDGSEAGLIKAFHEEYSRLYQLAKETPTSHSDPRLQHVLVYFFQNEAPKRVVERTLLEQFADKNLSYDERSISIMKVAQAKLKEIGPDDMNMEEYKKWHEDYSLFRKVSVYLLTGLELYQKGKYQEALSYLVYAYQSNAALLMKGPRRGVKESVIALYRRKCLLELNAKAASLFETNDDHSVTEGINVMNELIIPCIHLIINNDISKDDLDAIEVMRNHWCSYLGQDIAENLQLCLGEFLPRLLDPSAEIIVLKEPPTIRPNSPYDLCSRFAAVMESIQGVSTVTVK
Summary of the method: as §1

Sequence of USP24 (Q9UPU5 whole entry): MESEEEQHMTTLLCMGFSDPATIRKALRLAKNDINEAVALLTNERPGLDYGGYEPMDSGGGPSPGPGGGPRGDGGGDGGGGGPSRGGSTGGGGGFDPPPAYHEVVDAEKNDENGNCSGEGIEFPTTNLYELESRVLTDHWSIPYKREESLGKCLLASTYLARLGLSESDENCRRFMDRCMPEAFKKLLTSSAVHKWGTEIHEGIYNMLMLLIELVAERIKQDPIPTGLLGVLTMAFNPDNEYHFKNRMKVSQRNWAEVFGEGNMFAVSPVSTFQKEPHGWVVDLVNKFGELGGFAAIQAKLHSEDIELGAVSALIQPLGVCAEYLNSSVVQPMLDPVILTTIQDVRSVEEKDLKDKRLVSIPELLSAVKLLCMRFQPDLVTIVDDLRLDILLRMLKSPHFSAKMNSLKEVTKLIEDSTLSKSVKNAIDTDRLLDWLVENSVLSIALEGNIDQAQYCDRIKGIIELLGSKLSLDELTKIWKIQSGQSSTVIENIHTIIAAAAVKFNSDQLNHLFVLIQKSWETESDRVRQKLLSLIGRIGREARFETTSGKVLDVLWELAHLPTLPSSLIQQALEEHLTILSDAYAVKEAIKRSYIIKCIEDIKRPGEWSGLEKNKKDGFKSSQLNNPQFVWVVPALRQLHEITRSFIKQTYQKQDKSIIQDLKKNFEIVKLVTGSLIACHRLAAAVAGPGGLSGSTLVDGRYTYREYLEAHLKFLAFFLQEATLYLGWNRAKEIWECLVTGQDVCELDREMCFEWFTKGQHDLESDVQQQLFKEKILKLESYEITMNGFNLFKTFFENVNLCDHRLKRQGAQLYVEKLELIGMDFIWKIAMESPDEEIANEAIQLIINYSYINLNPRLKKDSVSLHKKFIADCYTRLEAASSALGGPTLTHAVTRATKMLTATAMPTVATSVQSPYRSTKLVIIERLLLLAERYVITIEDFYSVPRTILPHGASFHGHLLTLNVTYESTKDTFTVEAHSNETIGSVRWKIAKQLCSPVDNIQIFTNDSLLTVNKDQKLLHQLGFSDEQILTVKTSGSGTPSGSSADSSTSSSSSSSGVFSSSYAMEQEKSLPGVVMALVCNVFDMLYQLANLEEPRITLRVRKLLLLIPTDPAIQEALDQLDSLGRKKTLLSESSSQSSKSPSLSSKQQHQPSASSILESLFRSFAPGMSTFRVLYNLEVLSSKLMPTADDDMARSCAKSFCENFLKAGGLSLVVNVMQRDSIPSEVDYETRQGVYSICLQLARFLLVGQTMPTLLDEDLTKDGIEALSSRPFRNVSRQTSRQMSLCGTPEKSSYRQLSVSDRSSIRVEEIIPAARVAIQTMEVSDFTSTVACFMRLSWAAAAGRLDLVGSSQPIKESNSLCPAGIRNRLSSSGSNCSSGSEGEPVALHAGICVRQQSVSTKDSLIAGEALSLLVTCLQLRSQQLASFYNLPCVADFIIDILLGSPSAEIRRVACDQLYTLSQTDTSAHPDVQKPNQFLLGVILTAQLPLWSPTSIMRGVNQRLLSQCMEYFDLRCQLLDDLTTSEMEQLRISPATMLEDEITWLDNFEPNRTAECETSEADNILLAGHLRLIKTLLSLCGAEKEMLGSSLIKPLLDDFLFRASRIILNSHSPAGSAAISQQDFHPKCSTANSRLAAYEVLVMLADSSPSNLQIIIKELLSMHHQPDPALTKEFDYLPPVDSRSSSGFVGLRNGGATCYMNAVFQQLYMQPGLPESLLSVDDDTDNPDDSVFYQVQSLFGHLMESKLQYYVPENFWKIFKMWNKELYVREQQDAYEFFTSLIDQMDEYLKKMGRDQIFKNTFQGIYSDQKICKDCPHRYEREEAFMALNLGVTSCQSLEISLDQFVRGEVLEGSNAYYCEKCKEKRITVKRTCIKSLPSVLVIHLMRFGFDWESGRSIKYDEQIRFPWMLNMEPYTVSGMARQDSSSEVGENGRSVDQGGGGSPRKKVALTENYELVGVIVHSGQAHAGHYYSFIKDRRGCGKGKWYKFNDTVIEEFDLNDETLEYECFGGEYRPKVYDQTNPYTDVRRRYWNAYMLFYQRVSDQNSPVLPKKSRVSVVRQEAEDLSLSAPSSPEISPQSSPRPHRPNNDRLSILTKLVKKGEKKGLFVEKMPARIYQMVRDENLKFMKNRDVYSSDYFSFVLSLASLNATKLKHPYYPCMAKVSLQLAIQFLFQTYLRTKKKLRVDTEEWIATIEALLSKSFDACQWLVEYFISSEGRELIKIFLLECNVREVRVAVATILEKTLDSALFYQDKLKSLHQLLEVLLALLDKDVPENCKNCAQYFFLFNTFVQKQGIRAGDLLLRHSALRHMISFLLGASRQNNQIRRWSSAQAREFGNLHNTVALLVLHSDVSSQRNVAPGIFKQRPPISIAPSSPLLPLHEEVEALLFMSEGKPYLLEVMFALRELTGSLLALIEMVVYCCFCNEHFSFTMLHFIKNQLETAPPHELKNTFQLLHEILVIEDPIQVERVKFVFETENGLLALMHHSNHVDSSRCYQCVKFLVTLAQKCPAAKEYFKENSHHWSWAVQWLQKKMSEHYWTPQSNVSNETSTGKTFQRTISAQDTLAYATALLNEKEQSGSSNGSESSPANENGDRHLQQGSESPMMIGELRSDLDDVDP

CN(C)C(=O)c1ccc(NC(=O)CCl)cc1
log2 ratio of Biotin-Ahx-Ub-VS probe labelling (USP19): -0.166 | log2 ratio of Biotin-Ahx-Ub-VS probe labelling (USP22): -0.0455 | log2 ratio of Biotin-Ahx-Ub-VS probe labelling (USP24): -0.00912 | log2 ratio of Biotin-Ahx-Ub-VS probe labelling (USP25): -1.1 (active) | log2 ratio of Biotin-Ahx-Ub-VS probe labelling (USP28): -1.47 (active)
